Test [1] can be described thus: Wnt pathway potentiators raising nuclear beta-catenin – imaging, WNT3A-conditioned medium, mouse C2C12, NPC library, primary screen (AID 1117326; in the data active = nuclear beta-catenin stimulation mostly above about 4.2%, no sharp cut-off; inactive = mostly below about 10%). Particulars: stronger effect = higher value.
Test [2] is described as follows: stimulators of insulin release from INS-1E, primary screen, cell-based, 5 mM glucose, NPC library (AID 1117329;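 active = compound raises insulin release from rat beta cells at 5 mM glucose, no numeric limit stated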). Particulars: rat INS-1E insulin secretion, at 10 µM, stronger effect = higher value.
The nature of test [3]: growth inhibition of GSK3B-pretreated HCT116 cells – cell-based, CellTiter-Glo, 0.2 to 20 µM (AID 1117336;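 active = compounds lowering colon cancer cell viability after pretreatment blocking the GSK3B kinase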). Particulars: HCT116 viability after GSK3B inhibitor, at 20 µM, stronger effect = higher value.
The nature of test [4]: inhibition of endothelial tube formation, primary screen, imaging, VEGF stimulated, CD31 staining, tube area, NPC library (AID 1117340;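 active = compound that reduces growth-factor-driven endothelial tube area in a mixed cell culture, no cutoff stated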). Particulars: VEGF-stimulated ADSC/ECFC co-culture, at 10 µM, stronger effect = higher value.
A short description of test [5]: GLP1 release stimulators, primary, NCI-H716, NPC library (AID 1117341;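 active = compound raises GLP1 secretion from the human gut endocrine cells, with no numeric limit stated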). Particulars: NCI-H716 cells, at 10 µM, stronger effect = higher value.
A short description of test [6]: HCT116 colon cancer cell growth inhibition, primary screen, CellTiter-Glo luminescence, NPC library (AID 1117342;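 active = compounds that lower survival of HCT116 colon cancer cells in the luminescence readout, no numeric limit stated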). Particulars: at 20 µM (top of the series). Background: ATP-based viability assays read luminescence as a measure of living cells.
Test [7] can be described thus: reduced SW480 viability measured with CellTiter-Glo, NPC library, primary (AID 1117343;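 active = compounds that lower viability of the colon cancer cells in the luminescence readout, with no numeric limit stated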). Particulars: CellTiter-Glo luminescence; at 20 µM (top of the series) unless noted.
Test [8] in a line: NPC library primary testing for decreased DLD-1 cell viability via CellTiter-Glo (AID 1117346;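 active = compounds that lower survival of DLD-1 colon cancer cells in the luminescence readout, no cutoff given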). Particulars: DLD-1 viability, CellTiter-Glo luminescence; at 20 µM (top of the series).
The nature of test [9]: viability loss in pontine glioma line – cell-based, JHH-DIPG-1, MIPE4.0, CellTiter-Glo, qHTS, dose response (AID 1347062; cut-off not given, nearly all actives have AC50 up to about 27 µM). Particulars: JHH-DIPG-1 viability, CellTiter-Glo ATP luminescence.
Test [10] is described as follows: viability loss in pontine glioma line – cell-based, SU-DIPG-XXV, MIPE5.0, CellTiter-Glo, qHTS, dose response (AID 1347065; cut-off not given, nearly all actives have AC50 up to about 26 µM;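 note: cells exposed to compound for 48 hours before ATP readout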). Particulars: CellTiter-Glo ATP luminescence.
Test [11] is described as follows: growth inhibition of DIPG cells – cell-based, MIPE4.0 library, CellTiter-Glo luminescence, qHTS (AID 1347066; cut-off not given, nearly all actives have AC50 up to about 30 µM;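 note: cells exposed to compound for 48 hours before readout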). Particulars: SU-DIPG-VI viability, CellTiter-Glo ATP luminescence.
Test [12] can be described thus: JHH-DIPG-1 glioma cell viability, MIPE5.0 library, CellTiter-Glo luminescence, qHTS (AID 1347067; cut-off not given, nearly all actives have AC50 up to about 26 µM;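 note: cells exposed to compound for 48 hours before readout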). Particulars: JHH-DIPG-1 glioma viability, CellTiter-Glo ATP luminescence.
A short description of test [13]: viability loss with induced miR-34 in A549 – imaging, A549 dox-inducible miR-34, nuclei and caspase counts, primary screen (AID 1347080;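 active = compounds whose cell count with miR-34 switched on is under 0.7 times the count with it off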). Particulars: A549 miR-34 inducible, Hoechst nuclei count, 48 h.
Test [14] is described as follows: MELAS cybrid and Rieske KO viability enhancers – cell-based, MELAS cybrids, Rieske KO mouse fibroblasts, CellTiter-Glo, primary screen (AID 1508586;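 active = mean z-score across replicates of 1.96 or higher in either the MELAS or the Rieske mutant cell line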;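 note: z relative to plate mean and SD of compound and empty wells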). Particulars: low glucose.
Test [15] can be described thus: drug combination growth inhibition, ovarian cancer – cell-based, oncology-focused library, rucaparib conditional, profiling panel (AID 1508598). Particulars: patient-derived ovarian cancer cells, CellTiter-Glo viability, 144 h, stronger effect = lower value.
Test [16] is described as follows: viability loss in pontine glioma line – cell-based, SU-DIPG-IV, MIPE4.0, CellTiter-Glo, qHTS, dose response (AID 1347063; cut-off not given, nearly all actives have AC50 up to about 30 µM;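 note: compound exposure lasted 48 hours before the viability readout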). Particulars: CellTiter-Glo ATP luminescence.
Test [17] can be described thus: growth inhibition of DIPG cells – cell-based, MIPE5.0 library, qHTS (AID 1347068; cut-off not given, nearly all actives have IC50 up to about 30 µM). Particulars: SU-DIPG-XXV viability. Background: qHTS replaces the single test concentration by a dilution series.
Test [18] is described as follows: P. berghei load reduction in hepatocytes – cell-based, HepG2, luciferase luminescence, HepG2 viability, primary screen (AID 624349; in the data active = parasite load remaining mostly below about 12%, no sharp cut-off; inactive = mostly above about 10%;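 note: 100% = mean of DMSO negative control wells on the same plate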). Particulars: P. berghei liver stage in HepG2, luciferase luminescence, concentration not given here; parasite load remaining: stronger effect = lower value; viability: measured here: HepG2 viability without parasites.
Where [19] appears, read: stronger effect = lower value, cell number ratio, induced over uninduced.
Where [20] appears, read: measured here: relative caspase fold change +Dox/-Dox.
Setting [21] is: measured here: total cells with miR-34 induction, stronger effect = lower value.
Where [22] appears, read: measured here: total cells without miR-34 induction.
Setting [23] is: MELAS cybrid survival, CellTiter-Glo 48 h, stronger effect = higher value.
Where [24] appears, read: Rieske KO mouse fibroblast survival, CellTiter-Glo 72 h.

The results in this text go back to PubChem BioAssay.

SMILES strings stand for the structures. Values joined by “and” are separate entries in the source; they are usually repeats but may differ in a detail not shown here. Equal entries are not always repeated. Records with an inconclusive call do not appear. Active and inactive are the calls of the source.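 Rule for the calls, unless noted: active = normalized viability below 100% at a tested concentration; inactive = the rest.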

For orientation: AC50 means the concentration giving half of the maximal activity seen. As usually defined, the viability is a read-out of living cells in per cent, often relative to untreated cells.

With `Cc1ccc(Nc2nccc(N(C)c3ccc4c(C)n(C)nc4c3)n2)cc1S(N)(=O)=O`, the nuclear beta-catenin stimulation in [1] (at 10 µM) is 5.9% (inactive); in [1] (stimulation, at 2 µM), 1%. Also, in test [2], the insulin secretion stimulation was 4.9% (inactive). Further, the viability decrease in test [3] was 20.9% (inactive). In [4], the tube area decrease was 97.1% (active). For the same compound, the GLP1 secretion stimulation in [5] is -3.5% (inactive). Further, the inhibition of viability in test [6] was 48.8% (inactive). Moreover, the values for the viability decrease (inhibition) in test [7] and in test [8] were 69.3% (active) and 14.5% (inactive), respectively. The outcome in test [9] and in test [11] was inactive. Moreover, the results for the AC50 in test [10] and in [12] were 5.9 µM (active) and 18.6 µM (active), respectively. In addition, the fold change in [13] (setting [19]) was 0.9 (inactive) and 0.786 (inactive); in test [13] (setting [20]), 1.31 and 0.946. For the same compound, the cell count was 4740 and 6080 in test [13] (setting [21]); 5260 and 7730 in [13] (setting [22]). For the same compound, the z-score in [14] (setting [23]) was -0.327 (inactive) and -0.404 (inactive); in test [14] (setting [24]), -0.2 and 1.1. Moreover, the viability in test [15] (at 0.000305 µM, OCI-C5x cells, with rucaparib 10 µM, 100% = cells with rucaparib alone) is 96.4% (active); in test [15] (at 0.000305 µM, OCI-C5x cells, without rucaparib), 95.3% (active); in [15] (at 0.000305 µM, OCI-P5x cells, with rucaparib 20 µM, 100% = cells with rucaparib alone), 99% (active); in [15] (at 0.000305 µM, OCI-P5x cells, without rucaparib) it was 100% (inactive); in [15] (at 0.00122 µM, OCI-C5x cells, with rucaparib 10 µM, 100% = cells with rucaparib alone), 104% (inactive); in test [15] (at 0.00122 µM, OCI-C5x cells, without rucaparib), 106% (inactive). The viability was 105% (inactive) in test [15] (at 0.00122 µM, OCI-P5x cells, with rucaparib 20 µM, 100% = cells with rucaparib alone); 99.5% (active) in test [15] (at 0.00122 µM, OCI-P5x cells, without rucaparib); 104% (inactive) in test [15] (at 0.00488 µM, OCI-C5x cells, with rucaparib 10 µM, 100% = cells with rucaparib alone); 98.4% (active) in [15] (at 0.00488 µM, OCI-C5x cells, without rucaparib); 100% (inactive) in test [15] (at 0.00488 µM, OCI-P5x cells, with rucaparib 20 µM, 100% = cells with rucaparib alone); 99.3% (active) in test [15] (at 0.00488 µM, OCI-P5x cells, without rucaparib). The viability was 98.1% (active) in [15] (at 0.0195 µM, OCI-C5x cells, with rucaparib 10 µM, 100% = cells with rucaparib alone); 100% (inactive) in [15] (at 0.0195 µM, OCI-C5x cells, without rucaparib); 97.8% (active) in test [15] (at 0.0195 µM, OCI-P5x cells, with rucaparib 20 µM, 100% = cells with rucaparib alone); 98.3% (active) in test [15] (at 0.0195 µM, OCI-P5x cells, without rucaparib); 103% (inactive) in test [15] (at 0.0781 µM, OCI-C5x cells, with rucaparib 10 µM, 100% = cells with rucaparib alone); 102% (inactive) in test [15] (at 0.0781 µM, OCI-C5x cells, without rucaparib). The viability is 97.9% (active) in [15] (at 0.0781 µM, OCI-P5x cells, with rucaparib 20 µM, 100% = cells with rucaparib alone); 95.6% (active) in test [15] (at 0.0781 µM, OCI-P5x cells, without rucaparib); 109% (inactive) in test [15] (at 0.313 µM, OCI-C5x cells, with rucaparib 10 µM, 100% = cells with rucaparib alone); 95.9% (active) in test [15] (at 0.313 µM, OCI-C5x cells, without rucaparib); 100% (inactive) in [15] (at 0.313 µM, OCI-P5x cells, with rucaparib 20 µM, 100% = cells with rucaparib alone); 90.2% (active) in test [15] (at 0.313 µM, OCI-P5x cells, without rucaparib). The viability in [15] (at 1.25 µM, OCI-C5x cells, with rucaparib 10 µM, 100% = cells with rucaparib alone) was 108% (inactive); in test [15] (at 1.25 µM, OCI-C5x cells, without rucaparib), 96.9% (active); in test [15] (at 1.25 µM, OCI-P5x cells, with rucaparib 20 µM, 100% = cells with rucaparib alone), 87.9% (active); in test [15] (at 1.25 µM, OCI-P5x cells, without rucaparib), 91.3% (active); in test [15] (at 5 µM, OCI-C5x cells, with rucaparib 10 µM, 100% = cells with rucaparib alone), 112% (inactive); in test [15] (at 5 µM, OCI-C5x cells, without rucaparib), 115% (inactive). Further, the viability in [15] (at 5 µM, OCI-P5x cells, with rucaparib 20 µM, 100% = cells with rucaparib alone) was 86% (active); in test [15] (at 5 µM, OCI-P5x cells, without rucaparib) it was 86% (active).

In the case of `CC(C)OC(=O)OCOP(=O)(CO[C@H](C)Cn1cnc2c(N)ncnc21)OCOC(=O)OC(C)C`, the nuclear beta-catenin stimulation in test [1] (at 10 µM) is 6.3% (inactive); in test [1] (stimulation, at 2 µM), 3%. In [2], the insulin secretion stimulation was 13.8% (inactive). Also, the viability decrease in test [3] was 2.2% (inactive). For the same compound, the tube area decrease in [4] was 65.2% (active). In addition, in test [5], the GLP1 secretion stimulation is -1.8% (inactive). Further, in test [6], the inhibition of viability was 32.1% (inactive). Moreover, the results for the viability decrease (inhibition) in test [7] and in test [8] were 22.7% (inactive) and 47.8% (inactive), respectively. The result in test [9], in [16] and in test [11] was inactive.

As to `COCCCN1CCC(NC(=O)c2cc(Cl)c(N)c3c2OCC3)CC1`, the nuclear beta-catenin stimulation in [1] (at 10 µM) is 0.7% (inactive); in test [1] (stimulation, at 2 µM), -2%. In test [2], the insulin secretion stimulation is 1% (inactive). The viability decrease in test [3] is -4.2% (inactive). Besides, the tube area decrease in test [4] is -8% (inactive). Further, the GLP1 secretion stimulation in test [5] is 1.9% (inactive). For the same compound, the inhibition of viability in [6] is 3.4% (inactive). Also, the figures for the viability decrease (inhibition) in [7] and in test [8] were -13.9% (inactive) and -4.2% (inactive), respectively. The compound was called inactive in test [9], in test [12] and in test [17]. For the same compound, the AC50 in test [11] is 23.5 µM (active). In addition, the fold change was 0.972 (inactive) and 1.31 (inactive) in [13] (setting [19]); 0.687 and 0.593 in test [13] (setting [20]). In addition, the cell count in test [13] (setting [21]) was 8080 and 7810; in test [13] (setting [22]), 8300 and 5970. Moreover, the z-score in [14] (setting [23]) was -0.321 (inactive) and -0.32 (inactive); in test [14] (setting [24]) it was -0.104 and -0.205.

Take `Clc1ccc(C(Cn2ccnc2)OCc2c(Cl)cccc2Cl)c(Cl)c1` (centres undefined): the parasite load remaining in [18] is 26.3% (inactive) and 91.5% (inactive). Further, the viability in [18] was 46.9% and 87.2%. For the same compound, the nuclear beta-catenin stimulation was 1.3% (inactive) in [1] (at 10 µM) and -1.1% in test [1] (stimulation, at 2 µM). The insulin secretion stimulation in test [2] was 3.1% (inactive). Besides, in test [3], the viability decrease is 110% (active). In addition, the tube area decrease in test [4] was 107% (active). Moreover, the GLP1 secretion stimulation in test [5] was 35.3% (active). In addition, the inhibition of viability in [6] is 113% (active). Besides, the viability decrease (inhibition) in [7] is 132% (active); in test [8], 101% (active). In addition, the AC50 in test [10] is 23.5 µM (active).
